Results published in PubChem BioAssay (EPA / NIEHS).
Active and inactive are the calls of the source. Rule for the calls: active = hit-call score of the fitted dose curve at least 0.9, where 1 is the maximum; inactive = score below 0.9.

Read-out: Cytochrome P450 7A1 (Homo sapiens) (UniProt P22680)
Assay: LTEA_HepaRG_CYP7A1: Life Technologies and Expression Analysis (LTEA) Assay for Cytochrome P450 7A1 (CYP7A1) using HepaRG (AID 2283496)
Conditions: mRNA level, 48 h; actives raise or lower the signal
Procedure: LTEA_HepaRG is a cell based, multiplexed-readout assay that uses HepaRG, a human liver cell line, with measurements taken at 48 hours after chemical dosing on a 96-well plate.LTEA_HepaRG_CYP7A1 is one of 102 assay component(s) measured in the LTEA HepaRG cell culture assay. It is a marker of NR mediated metabolism.Data from the assay component LTEA_HepaRG_CYP7A1 was analyzed into 1 endpoint. This assay endpoint, LTEA_HepaRG_CYP7A1, was analyzed with bidirectional fitting relative to DMSO as the negative control and baseline of activity. Using a type of inducible reporter, measures of mRNA induction for gain or loss-of-signal activity can be used to understand regulation of transcription factor activity. To generalize the intended target to other relatable targets, this assay endpoint is annotated to the cyp intended target family, where the subfamily is xenobiotic metabolism.
A total of 1060 chemcials from the ToxCast library were tested in eight-point concentration-response experiments. Cell culture and cytotoxicity assays were conducted at Thermo Fisher Scientific's Custom Services facility (Madison, WI). A single lot of human HepaRG cells (Thermo Fisher Scientific, Frederick, MD) was used for the cell culture experiments. 96-well format collagen type I coated plates of human HepaRG cells were prepared using established methods. Briefly, cryopreserved HepaRG cells were thawed, plated at a density of approximately 100,000 cells/well in HepaRG Thaw, Plate, and General Purpose media (HPRG770, Thermo Fisher Scientific), and incubated for 48 hours. 0.5% DMSO was selected as vehicle control to balance the requisite need of DMSO in HepaRG cultures to maintain differentiation (for example, baseline metabolism, proportions of hepatocytes vs. cholangiocytes), while enabling further hepatic receptor pathway activation (for example, PXR and CAR) in response to chemical exposure. 48 hours after plating, the culture medium was replaced with HepaRG Serum-Free Incudtion Media. Cells were exposed to each test chemical in duplicate and maintained in CO2 incubators for another 48 hours. Chemical plates were thawed to room temperature and 200x concentrations of treatment groups were prepared. 8-point conentration-reponse curves were made with the highest exposure at 100 uM, followed by half-log dilutions, all in 0.5% DMSO. Each test plate contained variouse controls, induction positive controls (1mM phenobarbital), cytotoxicity positive controls ([…] aflatoxin B1), vehicle controls (0.5% DMSO), and total lysis controls (0.5% DMSO). Cell morphology images were taken using an Essen IncuCyte FLR automated microscope, with six 96-well plates imaged in about 24 minutes. Images were captured and exported and JPEG files. Spent culture media was transfered to black-well plates for the LDH assay, and remaining media was sorted at -80 C for later use. Cells were treated with RLT buffer and frozen until shipped for gene expression analysis. Total RNA was isolated from the cell suspension in 75 uL of Buffer RLT (Qiagen, Germantown, MD 20874) by Quintiles/Expression Analysis (Durham, NC) using a custom isolation procedure. Total RNA from each plate well was transferred to a preamplification plate. Fluidigm's 96.96 Dynamic ArrayTM (Fluidigm, Amsterdam, the Netherlands) technology was used for gene expression analyses by quantitative reverse transcription polymerase chain reaction (qRT-PCR, performed by Quintiles/Expression Analysis, Durham, NC)89. Standard TaqManTM Assays (Applied Biosystems/ThermoFisher Scientific, Foster City, CA) were used to assess the expression of 93 genes selected based on their selectivity and sensitivity to important hepatic receptors known to be modulated by environmental chemicals; importance in human hepatocyte functionality; and hepatotoxicity. […]

outcome, inactive:
S=c1[nH]c2ccccc2s1
COC(=O)CCC(=O)OC
O=C1CCCCC1
C=CCc1ccc(OC)c(OC)c1
C=CCCCCCCCCCCCC
Cc1ccc(-c2cc(C(F)(F)F)nn2-c2ccc(S(N)(=O)=O)cc2)cc1
c1ccc2occc2c1
O=C1O[C@H]([C@H](O)CO)C(O)=C1O
NC=O
O=NO
C#CC(O)C(CC)CCCC (stereo not given)
Oc1ccccc1O
CC(=O)CC(c1ccccc1)c1c(O)c2ccccc2oc1=O (stereo not given)
CC(=O)S[C@H](C(=O)N[C@H]1Cc2ccccc2[C@H]2CCC[C@@H](C(=O)O)N2C1=O)C(C)C
NCCOCCOCCN
CCCCC(CC)CO (stereo not given)
C/C=C/c1ccc(OC)cc1
Cc1ccc(C(C)(C)C)c(O)c1
CO[C@@H]1COCC[C@@H]1N[C@@H]1CC[C@@](C(=O)N2CCc3ncc(C(F)(F)F)cc3C2)(C(C)C)C1
CCC(C)N(C)C(=O)c1cc2ccccc2c(-c2ccccc2Cl)n1 (stereo not given)
OCC(CO)n1cnc(-c2ccc(F)cc2)c1-c1ccnc(Oc2ccccc2)n1
Cc1occc(=O)c1O
COc1ccc(OC(F)(F)F)cc1CN[C@H]1CCCN[C@H]1c1ccccc1
O=C(Oc1ccccc1)c1cccc(C(=O)Oc2ccccc2)c1
O=C1c2c(O)cccc2Cc2cccc(O)c21
CCCC[C@H]1CN(CC2CCOCC2)C(=O)OC12CCN(C1(C)CCN(C(=O)c3c(C)ncnc3C)CC1)CC2
N[C@@H](Cc1c[nH]c2ccccc12)C(=O)O
CC(C)OC(=O)C(C)(C)Oc1ccc(C(=O)c2ccc(Cl)cc2)cc1
CN(C)CCCN(C)CCCN(C)C
COC(=O)CCCC(=O)OC
CC(C)(C)c1ccccc1
CC(=O)OC1CC(C)OC(C)O1 (stereo not given)

AC50, active:
CN(C)C(=O)NC1(c2ccccc2)CCN(CCC[C@]2(c3ccc(Cl)c(Cl)c3)CCCN(C(=O)c3ccccc3)C2)CC1 22.2 µM
CC1=C(C)S(=O)(=O)CCS1(=O)=O 92.6 µM
Nc1nc(Cl)nc2c1ncn2[C@H]1C[C@H](O)[C@@H](CO)O1 1.2 µM
CCc1nc(N)nc(N)c1-c1ccc(Cl)cc1 2.6 µM
CC(C)NCC(O)c1ccc(O)c(O)c1 (stereo not given) 0.212 µM
O=C1OC(c2ccc(O)cc2)(c2ccc(O)cc2)c2ccccc21 50 µM
CCCCCCCCCCCCCCOS(=O)(=O)O 23.7 µM
Cc1cc(Cc2ccc(N)c(C)c2)ccc1N 5.09 µM
